Measured values as given in PubChem BioAssay AID720708 (National Center for Advancing Translational Sciences (NCATS), 2013).
Among all 360,000 compounds or so, about 660 (0.18%) were called active. A call without a number means that no potency is given here. Another 2% or so got no clear call; they are omitted. Calls come from the whole dose curve; as a rule, active = well fitted inhibition curve with a large enough effect; inconclusive = small, poorly fitted or top-dose-only effect; inactive = no such curve, though single readings can be large or run the other way. For the sample, actives were picked, then their nearest neighbours and some compounds at random.

Molecular target: Rap guanine nucleotide exchange factor 4 (Homo sapiens) (UniProt Q8WZA2)
Sequence (Q8WZA2 whole entry, looked up): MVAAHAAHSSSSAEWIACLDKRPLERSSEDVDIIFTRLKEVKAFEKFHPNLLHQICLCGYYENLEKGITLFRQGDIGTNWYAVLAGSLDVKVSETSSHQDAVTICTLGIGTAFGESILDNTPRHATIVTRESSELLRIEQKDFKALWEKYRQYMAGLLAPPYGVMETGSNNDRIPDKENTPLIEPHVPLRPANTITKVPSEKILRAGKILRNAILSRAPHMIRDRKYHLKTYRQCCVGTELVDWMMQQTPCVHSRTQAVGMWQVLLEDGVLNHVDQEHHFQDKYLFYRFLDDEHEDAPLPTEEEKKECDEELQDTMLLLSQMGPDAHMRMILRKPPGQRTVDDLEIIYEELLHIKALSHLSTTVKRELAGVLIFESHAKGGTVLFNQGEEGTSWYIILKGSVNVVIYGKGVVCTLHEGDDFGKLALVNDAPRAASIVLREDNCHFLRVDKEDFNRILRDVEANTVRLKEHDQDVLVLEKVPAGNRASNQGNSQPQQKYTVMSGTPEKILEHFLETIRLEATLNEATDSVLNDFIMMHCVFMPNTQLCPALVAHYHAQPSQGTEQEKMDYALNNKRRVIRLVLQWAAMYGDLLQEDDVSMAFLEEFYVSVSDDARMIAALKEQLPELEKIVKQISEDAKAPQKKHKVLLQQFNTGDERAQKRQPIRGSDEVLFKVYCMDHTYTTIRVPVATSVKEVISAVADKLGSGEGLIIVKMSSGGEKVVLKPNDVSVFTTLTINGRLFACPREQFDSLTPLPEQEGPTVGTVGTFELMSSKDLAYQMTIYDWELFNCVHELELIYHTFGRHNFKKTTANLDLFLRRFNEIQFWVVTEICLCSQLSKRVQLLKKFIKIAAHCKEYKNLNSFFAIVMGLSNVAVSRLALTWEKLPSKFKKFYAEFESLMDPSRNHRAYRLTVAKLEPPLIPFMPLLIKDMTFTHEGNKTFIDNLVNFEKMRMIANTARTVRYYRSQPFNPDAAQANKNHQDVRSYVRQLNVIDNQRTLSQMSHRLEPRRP
Test: qHTS for Antagonist of cAMP-regulated guanine nucleotide exchange factor 2 (EPAC2): primary screen; note: nearly all actives have a fitted effect of over 45% in size
Conditions: EPAC2 GEF exchange of Rap1B-BODIPY-GDP, fluorescence; series mostly up to 114 µM
Potency is the fitted concentration of half-maximal effect.

Row | Structure (SMILES) | Potency
1 | Cc1ccc2cccc([N+](=O)[O-])c2n1 | inactive
2 | CCOc1ccc(S(=O)(=O)N2CCC(C(=O)NCc3ccccn3)CC2)cc1Cl | inactive
3 | CCCCNC(=O)OC(C)CNC(=O)OC (centres undefined) | inactive
4 | CCOCCCNC(=O)Cc1cc(=O)[nH]c(=O)[nH]1 | inactive
5 | COC(=O)[C@@]12C[C@@H](CC(=O)N3CCCCC3)C(=O)N(Cc3ccc4c(c3)OCO4)C1=CCC(C)(C)C2 | inactive
6 | O=C1OCCOC2CCCc3oc(-c4ccccc4)c1c32 (centres undefined) | inactive
7 | CCCN1CC=C2C(C#N)=C(N)C(C#N)(C#N)C(c3cc(OC)ccc3OC)C2C1 (centres undefined) | 39.8 µM (active)
8 | COc1ccc(C2CC(c3cccs3)=Nc3ccccc3S2)cc1OC (centres undefined) | inactive
9 | O=c1cccc(-c2ccc(Br)cc2)o1 | inactive
10 | COC(=O)c1ccccc1OCC(=O)N1CCN(c2ccc(Cl)cc2)CC1 | inactive
11 | CCCCn1nc(C(=O)OCC(=O)Nc2sccc2C(N)=O)c2ccccc2c1=O | inactive
12 | COc1ccc(NC(=O)C(c2ccncc2)n2c(=O)c(-c3cc4ccccc4[nH]3)nc3ccccc32)cc1 (centres undefined) | inactive
13 | NC(=O)NC(=O)C(OC(=O)CCNS(=O)(=O)c1ccccc1)c1ccccc1 (centres undefined) | inactive
14 | C[N+](C)(C)CCNC(=O)c1cc[n+](Cc2ccccc2)c(/C=N/O)c1 | inactive
15 | CCOC(=O)N1CCN(Cc2nc3c(c(=O)n(C)c(=O)n3C)n2Cc2ccccc2)CC1 | inactive
16 | CCOCCCNc1c(CC)c(C)c(C#N)c2nc3ccccc3n12 | inactive
17 | CCN(CC)S(=O)(=O)c1cc([N+](=O)[O-])ccc1NNC(=O)Nc1ccccc1 | inactive
18 | COC(=O)[C@@]12C[C@@H](CC(=O)N3CCC(c4ccccc4)CC3)C(=O)N(Cc3ccccc3)C1=CCC(C)(C)C2 | inactive
19 | O=C(NCc1ccco1)c1cccc(-c2ccc3nncn3c2)c1 | inactive
20 | CC1(C)OC(=O)C2=C(C[C@@H](C3CC3)O[C@H]2c2ccc(Cl)cc2)O1 | inactive
21 | COC(=O)Cc1ccc(N(Cc2ccccc2F)S(=O)(=O)c2ccc(Br)cc2)cc1 | inactive
22 | COc1ccccc1NC(=O)CCSc1nnc(-c2ccc(O)cc2)o1 | inactive
23 | CN(C(=O)CSc1nnc(N)s1)c1c(N)n(Cc2ccccc2)c(=O)[nH]c1=O | inactive
24 | O=C(CC1C(=O)NCCN1CC(c1ccccc1)c1ccccc1)NCCc1cn[nH]c1 (centres undefined) | inactive
25 | O=C(Cn1cc(C(=O)C2CC2)c2ccccc21)Nc1ccccc1Cl | inactive

Row | Structure (SMILES) | Potency
26 | Cn1nnnc1SCC(=O)NNC(=O)c1ccc(Br)cc1 | inactive
27 | CCN1CC=C2C(C#N)=C(N)C(C#N)(C#N)[C@H](c3ccoc3)[C@H]2C1 | inactive
28 | O=C(COc1nc2ccccc2nc1N1CCOCC1)NCC(F)(F)F | inactive
29 | O=C1OCCN1C(=O)[C@H]1[C@H](c2ccc(Cl)cc2)C(c2cccc(Cl)c2)=NN1c1ccc(Br)cc1 | inactive
30 | O=C(c1ccc[nH]c1=S)N1CCN(S(=O)(=O)c2ccc(Br)cc2Cl)CC1 | inactive
31 | O=C(c1cccc(S(=O)(=O)N2CCCC2)c1)N(Cc1ccco1)C1CCS(=O)(=O)C1 (centres undefined) | inactive
32 | O=C(Nc1ccc2c(c1)OCCO2)C1c2ccccc2OCC(=O)N1Cc1ccccn1 (centres undefined) | inactive
33 | CO[C@@H]1CN(C)C(=O)c2cc(NC(=O)C3CC3)ccc2OC[C@H](C)N(C(=O)CN2CCOCC2)C[C@@H]1C | inactive
34 | C[C@@H]1CN([C@@H](C)CO)S(=O)(=O)c2ccc(C#Cc3cccc(F)c3)cc2O[C@H]1CN(C)S(=O)(=O)c1cn(C)cn1 | inactive
35 | COc1cccc2c(N/N=C/c3ccco3)cc(C)nc12 | 12.6 µM (active)
36 | COc1ccc(-c2c(C(C)=O)c(C)nc3sc4c(=O)n(-c5ccc(C)cc5)nnc4c23)cc1 | inactive
37 | CCOCCCNC(=O)C(NC(=O)Cc1c[nH]c2ccccc12)c1ccc(OC)cc1 (centres undefined) | inactive
38 | COc1cc(N)c(Cl)cc1C(=O)OCC(=O)c1ccc2c(c1)NC(=O)CO2 | inactive
39 | Cc1c(C(=O)NCC2CC2)sc(=O)n1Cc1cccc(F)c1 | inactive
40 | Cc1cc(C)cc(NC(=O)NC2CCN(CC(=O)Nc3cccc(Cl)c3C)CC2)c1 | inactive
41 | O=C(CCC(=O)n1ncc2ccccc21)NCc1ccccc1Cl | inactive
42 | OCCC#Cc1ccc(N2C(c3ccsc3)=Cc3ccc(F)cc3C2c2c[nH]c3ccccc23)cc1 (centres undefined) | inactive
43 | O=C(OCC(=O)N1CCCCCC1)c1cnc(Cl)c(Cl)c1 | inactive
44 | COc1ccc(NC(=O)C2(C)Cc3c(-c4ccc(C(N)=O)cc4)ccnc3O2)cc1 (centres undefined) | inactive
45 | NC(Cc1ccccc1)c1csc(Nc2cc(Oc3ccccc3)ncn2)n1 (centres undefined) | inactive
46 | COc1ccccc1N1CCN(C(=O)c2cc(=O)c3cc(C)cc(C)c3o2)CC1 | inactive
47 | COc1cccc2c(C)c(C(=O)O)[nH]c12 | inactive
48 | Cc1cccc(C)c1NC(=O)C(c1cccc2ccccc12)n1c(=O)c(-c2ccco2)nc2ccccc21 (centres undefined) | inactive
49 | CCOc1ccc(CCNC(=O)C(CC)n2nc(C)n3c(cc4sccc43)c2=O)cc1OCC (centres undefined) | inactive
50 | CCC(C(=O)NC1CCCC1)N(C(=O)c1snc(C(N)=O)c1N)c1ccc2c(c1)OCCO2 (centres undefined) | inactive

Row | Structure (SMILES) | Potency
51 | COC(=O)C1=C[C@@H](C(=O)OC)[C@@H]2C3=C(C(=O)[C@]2(C)NC(=O)c2ccccc2)[C@H](C)n2c(=O)n(C)c(=O)n2[C@@H]3C1 | inactive
52 | COc1cc(OC)cc(C(=O)Nc2nnc(SCC(=O)NCC3CCCO3)s2)c1 (centres undefined) | inactive
53 | C/C(=N\NC(=O)c1cccnc1)c1ccc(-n2ccnc2)cc1 | inactive
54 | O=[N+]([O-])c1cc(Cl)cc(/C=N/NC(=S)Nc2cc(S(=O)(=O)N3CCOCC3)ccc2Cl)c1O | 56.2 µM (active)
55 | CCOC(=O)c1c(-c2ccccc2)oc2cc(Br)c(O)c(C=O)c12 | inactive
56 | Cc1csc(NC(=O)CSc2nc(=O)n(CCCN(C)C)c3c2CCC3)n1 | inactive
57 | CCNC(=S)N1CCC(c2nc3cc(C)c(C)cc3[nH]2)CC1 | inactive
58 | CC(=O)NNC(=O)c1csc(Cc2c(Cl)sc3ccc(Cl)cc23)n1 | inactive
59 | COC(=O)Cn1c(=NC(=O)c2cc(OC)c(OC)c(OC)c2)sc2cc(OC)ccc21 | inactive
60 | Cc1ccc(NC(=O)CSc2nc(=O)n(CCN(C)C)c3c2CCCC3)c(C)c1 | inactive
61 | O=S(=O)(/N=C(/Nc1ccccc1)c1ccccc1)c1cccs1 | inactive
62 | C#CCOCCOCCOCCNc1nc(N2CCN(C(=O)CCCCCCCCCCNC(=O)[C@H](CCCCN)n3cc(C)nn3)CC2)nc(N2CCN(C(=O)CCCCCCCCCCNC(=O)[C@H](CO)n3cc(CCCSC)nn3)CC2)n1 | 50.1 µM (active)
63 | Cc1ccc(C(=O)Nc2c(-c3ccccc3)[nH][nH]c2=O)cc1 | inactive
64 | CCCCOCCCNC(=O)C[C@@H]1C[C@@]2(C(=O)OCC)CCCC=C2N(CCC2=CCCCC2)C1=O | inactive
65 | CCCCCn1c(SCCC(C)C)nc2c1c(=O)[nH]c(=O)n2C | inactive
66 | c1ccc(-c2ccnc3nc(-n4cccc4)nn23)cc1 | inactive
67 | C=CCNC(=S)NNC(=O)c1ccc(Br)o1 | inactive
68 | O=c1nc(N/N=C/c2ccco2)cn[nH]1 | inactive
69 | Cc1c2cnn(-c3ccccc3)c(=O)c2c(C)n1CCCC(=O)N1CCN(C)CC1 | inactive
70 | Cc1ncc(CO)c(/C=N/NC(=O)c2cccc(S(=O)(=O)N3CCCC3)c2)c1O | inactive
71 | O=S(=O)(Nc1cccc(-c2ccc(N3CCOCC3)nn2)c1)c1ccc(Cl)c(Cl)c1 | inactive
72 | O=C1Nc2ccccc2-n2nnnc2C1N1CCN(c2cccc(C(F)(F)F)n2)CC1 (centres undefined) | inactive
73 | Cc1cc(C)c2cc(C#N)c(N3CCNCC3)nc2c1 | inactive
74 | COc1ccc(C2CC(=O)n3c(nc4ccccc43)S2)cc1OC (centres undefined) | 17.8 µM (active)
75 | CC(=O)OCC(C)n1c(=O)c2ccccc2n1C(C)=O (centres undefined) | inactive

Row | Structure (SMILES) | Potency
76 | Cc1ccc(C)c(-n2ccnc2SCC(N)=O)c1 | inactive
77 | COc1ccc(C(O)C(O)(C(=O)OC(C)C)c2ccc(C)cc2)cc1 (centres undefined) | inactive
78 | O=C1COc2ccc(C(=O)COC(=O)CCOc3ccccc3)cc2N1 | inactive
79 | CC(=O)Nc1ccc(SC[C@H](Cc2ccccc2)N2CC[C@@H](C)CCC2=O)cc1 | inactive
80 | CCCNC(=O)C1(C)CCN1C(=O)C1(c2ccccc2)CC1 (centres undefined) | inactive
81 | COc1ccc(C(CCN(Cc2ccc(OC)c(OC)c2)C(=O)CCl)c2ccccc2)cc1 (centres undefined) | inactive
82 | Cc1cccc(NS(=O)(=O)c2ccc(C(=O)NCC(C)(C)N3CCOCC3)cc2)c1C | inactive
83 | O=c1[nH]cnc(O)c1C(c1ccc(F)cc1)c1c(O)nc[nH]c1=O | inactive
84 | CCC(=O)N1CCc2cc(S(=O)(=O)NC(C(=O)N3CCc4ccccc4C3)C(C)C)ccc21 (centres undefined) | inactive
85 | N#Cc1c(-c2ccccc2)nc(SCc2cccc(C(F)(F)F)c2)[nH]c1=O | 39.8 µM (active)
86 | Cc1ccc(Cl)cc1N1CCN(C(=O)c2cccc3c(=O)c(C)c(-c4ccccc4)oc23)CC1 | 12.6 µM (active)
87 | O=[N+]([O-])c1ccccc1Nc1ccc(O)cc1 | inactive
88 | CC(=O)NCCC(=O)Nc1nc(C)c(Cc2ccc3c(c2)OCO3)s1 | inactive
89 | CN(Cc1ccccc1)C(=O)COc1ccccc1 | inactive
90 | Cc1cc(C(=O)CC#N)c(C)n1-c1c(C)n(C)n(-c2ccccc2)c1=O | inactive
91 | CNC(=O)c1csc(Cc2c(Cl)sc3ccc(Cl)cc23)n1 | 8.91 µM (active)
92 | S=C(Nc1ccc2c(c1)OCO2)N1CCCC1 | inactive
93 | COc1ccc(N(CC(=O)NC2CCCCC2)S(=O)(=O)c2c(C)[nH]c(=O)[nH]c2=O)cc1 | inactive
94 | Cn1ccc(=Nc2ccc(NC(=O)c3ccc(N=c4ccn(C)c5ccc([N+](=O)[O-])cc45)cc3)cc2)cc1 | 22.4 µM (active)
95 | CC(C)Nc1ccc(-n2nc3ccccc3[n+]2[O-])cc1 | inactive
96 | COC(=O)[C@]12CCCCC=C1N(Cc1ccccc1)C(=O)[C@H](CC(=O)NCc1ccc(C)o1)C2 | inactive
97 | Cc1oc2cc(Br)c(O)c(Br)c2c1C(=O)c1ccccc1 | 28.2 µM (active)
98 | COc1ccc(CN2C(=O)C(CC(=O)NCCCCc3ccccc3)CC(C(=O)N3CCOCC3)=C2C)cc1 (centres undefined) | inactive
99 | CCO/C([O-])=N/c1c[n+](N2CCOCC2)no1 | inactive
